According to the supplement of paper PMC7380943:

What was measured:
[1] = tested on: CLZ3 (HCA2 human fibroblast dual HR-NHEJ reporter); assay: NHEJ repair efficiency (GFP+ cells) relative to control (log10 fold); higher = more non-homologous end joining; conditions: 5 µM; doxycycline 0.5 ug/mL
[2] = tested on: CLZ3 (HCA2 human fibroblast dual HR-NHEJ reporter); assay: HR repair efficiency (tdTomato+ cells) relative to control (log10 fold); higher = more homologous recombination; conditions: 5 µM; doxycycline 0.5 ug/mL
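For HR repair efficiency (tdTomato+ cells) relative to control in this document: compound given one day before doxycycline, which switches on I-SceI endonuclease expression to create double-strand breaks within the integrated reporter.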
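For NHEJ repair efficiency (GFP+ cells) relative to control in this document: compound given one day ahead of doxycycline, which switches on I-SceI endonuclease to cut the chromosomally integrated reporter and create DSBs.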

Row | Structure (SMILES) | NHEJ repair efficiency (log10) [1] | HR repair efficiency (log10) [2]
1 | C[C@@]12C[C@@H](c3ccoc3)OC(=O)[C@@H]1CC[C@]1(C)[C@H]2[C@@H]2C=C[C@@]1(O)C(=O)O2 [Columbin] | -0.00145 | -0.0272
2 | CCN1C[C@]2(C)CC[C@H](OC)[C@@]34C1[C@]1(OCO[C@@]15C[C@H](OC)[C@H]1C[C@]3(O)[C@@H]5[C@H]1OC)[C@@H](OC(C)=O)[C@H]24 [Deltaline] | -0.125 | -0.263
3 | CCN1C[C@]2(COC)[C@H](O)C[C@H](OC)[C@@]34[C@@H]5C[C@@]6(O)[C@H](OC(=O)c7ccccc7)[C@@H]5[C@@](O)([C@@H]([C@H](OC)[C@H]23)[C@@H]14)[C@@H](O)[C@@H]6OC [Benzoylaconine] | -0.0909 | 0.0403
4 | CCN1C[C@]2(COC)CC[C@H](OC)[C@]34C1[C@H](C[C@H]23)[C@@]1(O)C[C@H](OC)[C@H]2C[C@@H]4[C@@H]1[C@H]2O [Talatisamine] | 0.0604 | 0.0585
5 | O=c1ccc2ccc3occc3c2o1 [Isopsoralen] | -0.0427 | -0.0598
